The record followed here is PubChem BioAssay (NCATS).

Experiment [1] in a line: Cell Viability - LYMP2-025 (AID 976).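 Further: plate controls were DMSO only for no effect and tetraoctylammonium bromide control for full effect.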 The gist of the method: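 Human lymphoblastoid LYMP2-025 cells (2500/well) were pre-incubated 5 hr at 37 C, then treated with compounds for 24 hr at 37 C in complete medium. Viability was read as intracellular ATP by CellTiter-Glo luminescence; AC50 from Hill fits.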
A short description of experiment [2]: Cell Viability - LYMP2-002 (AID 977).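 Further: compound exposure lasted 24 h at 37 °C; plate controls were DMSO only for no effect and 92 µM tetraoctylammonium bromide for full effect.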 The gist of the method: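 Human lymphoblastoid LYMP2-002 cells, 2500 per well, exposed to compounds for 24 h at 37 C in complete medium; viability read as intracellular ATP by CellTiter-Glo luminescence, AC50 from Hill fits.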
Experiment [3] can be described thus: Cell Viability - LYMP2-006 (AID 978). Further: on the % scale 0 is the no-effect control and ±100 the full control effect; nearly all actives have a fitted effect of over 60% in size. The gist of the method: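 Cells are seeded at 2500 per well and rested 5 hr at 37 C. Compounds are added across a concentration series for 24 hr at 37 C, after which ATP is quantified by luciferase luminescence.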
Experiment [4] can be described thus: Cell Viability - LYMP2-007 (AID 979).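 Further: cells exposed to compound for 24 h before reading; 0% = DMSO only and the negative end = 92 µM tetraoctylammonium bromide; nearly all actives have a fitted effect of over 60% in size.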 Summed up: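 Human lymphoblastoid cells (2500/well) were plated in complete medium, incubated 5 hr at 37 C, then exposed to compounds for 24 hr at 37 C. Intracellular ATP was read by CellTiter-Glo luminescence after 30 min at room temperature; AC50 from Hill fits.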
Experiment [5] is described as follows: Cell Viability - LYMP2-008 (AID 980). Further: on the % scale 0 is the no-effect control and ±100 the full control effect; nearly all actives have a fitted effect of over 60% in size. Summed up:
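Human lymphoblastoid cells (2500/well) were plated, held 5 hr at 37 C, then exposed to compounds for 24 hr at 37 C in complete medium. Intracellular ATP was read by CellTiter-Glo luminescence; AC50 from Hill-fitted concentration-response.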

Experiment [6] can be described thus: Cell Viability - LYMP2-010 (AID 981). Further: on the % scale 0 is the no-effect control and ±100 the full control effect; nearly all actives have a fitted effect of over 55% in size. The gist of the method:
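Human lymphoblastoid LYMP2-010 cells (2500/well) were preincubated 5 hr at 37 C, then exposed to compounds for 24 hr at 37 C in complete medium. Intracellular ATP was measured by CellTiter-Glo luminescence after 30 min at room temperature; AC50 from Hill-fitted concentration-response.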

Experiment [7] can be described thus: Cell Viability - LYMP2-012 (AID 982).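 Further: cellular ATP by luciferase luminescence where a drop means cytotoxicity; cells exposed to compound for one day before reading; 0% = DMSO only and full loss = 92 µM tetraoctylammonium bromide; nearly all actives have a fitted effect of over 55% in size.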
A short description of experiment [8]: Cell Viability - LYMP2-014 (AID 983).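 Further: plate controls were DMSO only for no effect and 92 µM tetraoctylammonium bromide for full effect; nearly all actives have a fitted effect of over 50% in size.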 The gist of the method: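 Human lymphoblastoid cells (2500/well) were pre-incubated 5 hr at 37 C, then exposed to compounds in complete medium for 24 hr at 37 C. Intracellular ATP was read by CellTiter-Glo luminescence after 30 min at room temperature; AC50 from Hill fits.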
Experiment [9] can be described thus: Cell Viability - LYMP2-016 (AID 984). Further: on the % scale 0 is the no-effect control and ±100 the full control effect; nearly all actives have a fitted effect of over 55% in size. The gist of the method:
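Cells were seeded at 2500 per well and rested 5 hr before a 24 hr compound exposure at 37 C. Viability was then gauged as cellular ATP by luciferase luminescence, with AC50 values fitted to the Hill equation.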

Experiment [10] is described as follows: Cell Viability - LYMP2-018 (AID 985).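 Further: plate controls were DMSO only for no effect and tetraoctylammonium bromide at 92 µM for full effect; nearly all actives have a fitted effect of over 50% in size.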 The gist of the method:
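Human lymphoblastoid cells (2500/well) were pre-incubated 5 hr at 37 C, then exposed to compounds for 24 hr at 37 C in complete medium. Viability was read as intracellular ATP by CellTiter-Glo luminescence; AC50 values came from Hill-equation fits.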

A short description of experiment [11]: Cell Viability - LYMP2-020 (AID 986).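 Further: plate controls were DMSO only for no effect and tetraoctylammonium bromide at 92 µM for full effect; nearly all actives have a fitted effect of over 55% in size.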 Summed up:
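Human lymphoblastoid cells, 2500/well, were pre-incubated 5 hr at 37 C, then exposed to compounds for 24 hr at 37 C in complete medium. Intracellular ATP was read by CellTiter-Glo luminescence, and AC50 was derived by Hill fitting of concentration-response data.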

Experiment [12] is described as follows: Cell Viability - LYMP2-022 (AID 987). Summed up: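 Human lymphoblastoid cells, 2500/well, preincubated 5 hr at 37 C, then exposed to compounds over a concentration range for 24 hr at 37 C in complete medium. Viability read as intracellular ATP by CellTiter-Glo luminescence after 30 min at room temperature; AC50 from Hill fits.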
A short description of experiment [13]: Cell Viability - LYMP2-024 (AID 988).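 Further: plate controls were DMSO only for no effect and 92 µM tetraoctylammonium bromide for full effect; nearly all actives have a fitted effect of over 60% in size.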 The gist of the method: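 Human lymphoblastoid cells (2500/well) in complete medium were preincubated 5 hr at 37 C, then exposed to compounds for 24 hr at 37 C. Intracellular ATP was read by CellTiter-Glo luminescence; AC50 from Hill-equation fits of concentration-response data.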
A short description of experiment [14]: Cell Viability - LYMP2-026 (AID 989). Further: on the % scale 0 is the no-effect control and ±100 the full control effect; nearly all actives have a fitted effect of over 50% in size. The gist of the method:
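Human lymphoblastoid cells (2500/well) in complete medium were preincubated 5 hr at 37 C, then exposed to compounds for 24 hr at 37 C. Cellular ATP was read by CellTiter-Glo luminescence; AC50 from Hill-equation fits of concentration-response data.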

Experiment [15] is described as follows: Cell Viability - LYMP1-002 - Assay at 24 hr (AID 993). Further: on the % scale 0 is the no-effect control and ±100 the full control effect. The gist of the method:
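Human lymphoblastoid LYMP1-002 cells, 2500/well in complete medium, were treated with compounds for 24 h at 37 C; intracellular ATP was read by CellTiter-Glo luminescence. AC50 values came from Hill-equation fits of qHTS concentration-response data.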

The nature of experiment [16]: Cell Viability - LYMP1-002 - Assay at 40 hr (AID 994). The gist of the method: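 Human lymphoblastoid cells, 2500/well in complete medium, were preincubated 5 hr at 37 C, then exposed to compounds for 40 hr at 37 C. Intracellular ATP was read by CellTiter-Glo luminescence after 30 min at room temperature; AC50 from Hill-equation fits.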
Experiment [17] can be described thus: qHTS Assay for Lipid Storage Modulators (AID 1519; calls by dose curve; on activity change, negative = inhibition: on the % scale 0 is the no-effect control and ±100 the full control effect). Particulars: Drosophila S3 cells, BODIPY lipid droplet/cell ratio, laser cytometry, cells loaded with oleic acid. Summed up: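 Cells seeded at 5,000 per well were treated with compounds over a concentration series and loaded with oleic acid (400 uM, as added). Lipid droplet fluorescence (488 nm excitation, 500-530 nm channel) was read by laser-scanning cytometry and normalized to 20 uM Triacsin C.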
Background: In qHTS, concentration-response curves come from the screen itself.

[18] abbreviates: measured here: cell count channel max response.
Setting [19] is: measured here: lipid channel max response.

Inconclusive results are not listed. Activity calls are given as the source filed them. Unless noted, the call rests on the fitted dose curve; in most records, active means well fitted cell-killing curve with a large enough effect; inconclusive means small, poorly fitted or top-dose-only effect; inactive means flat fitted curve, though single readings scatter.

For the molecule `CN1CCC[C@H]1c1cccnc1`, the Potency result in [1], in experiment [2], in [3], in experiment [4], in [5] and in experiment [6] was “inactive” throughout. Also, the Potency result in [7], in [8], in experiment [9], in experiment [10], in experiment [11] and in experiment [12] was “inactive” in each case. In addition, the Potency entry in experiment [13], in experiment [14], in experiment [15] and in experiment [16] was “inactive” throughout.
As to `CN(C)CCC(c1ccc(Cl)cc1)c1ccccn1` (stereo not drawn), the Potency result in experiment [1], in [2], in [3], in [4], in [5] and in experiment [8] was “inactive” throughout. Moreover, the Potency result in experiment [9], in experiment [10], in [11], in experiment [12], in experiment [13] and in experiment [14] was “inactive” in each case. Moreover, the Potency entry in experiment [15] and in experiment [16] was “inactive” in each case.
`Cc1c(Nc2ncccc2C(=O)O)cccc1C(F)(F)F`: the activity change, negative = inhibition in experiment [17] (at 25.7 µM (top of the series)) was -1.24% (inactive). Also, the max response was -9.98% in experiment [17] (setting [18]) and -11.1% in [17] (setting [19]).
Regarding `CCCCCCOc1ccccc1C(N)=O`, the activity change, negative = inhibition in experiment [17] (at 57.5 µM (top of the series)) is 12.4% (inactive). The max response in experiment [17] (setting [18]) came to 7.6%; in [17] (setting [19]), 24%.
With `C[C@@H](CN1CCC(Cc2ccccc2)CC1)[C@@H](O)c1ccc(O)cc1`, in [17] (at 57.5 µM (top of the series)), the activity change, negative = inhibition was 0.466% (inactive). The max response in experiment [17] (setting [18]) was found to be 15.4%; in experiment [17] (setting [19]) it was 14.5%.
In the case of `CC(C)NCC(O)COc1cccc2ccccc12` (stereo not drawn), the Potency entry in [1], in experiment [2], in experiment [3], in experiment [4], in [5] and in [6] was “inactive” each time. Moreover, the Potency entry in [7], in experiment [8], in experiment [9], in experiment [10], in experiment [11] and in experiment [12] was “inactive” in each case. Further, the Potency entry in [13], in [14], in [15] and in experiment [16] was “inactive” throughout. In experiment [17] (at 57.5 µM (top of the series)), the activity change, negative = inhibition was 10.9% (inactive). The max response in [17] (setting [18]) is 7.26%; in [17] (setting [19]), 23.9%.
With `Nc1cc(-c2ccncc2)c[nH]c1=O`, in [17] (at 25.7 µM (top of the series)), the activity change, negative = inhibition was 3.03% (inactive). In addition, the max response in [17] (setting [18]) is 5.25%; in [17] (setting [19]), 9.64%.
As for `Nc1ccc(O)c(C(=O)O)c1`, the Potency entry in [1], in experiment [2], in experiment [3], in experiment [4], in experiment [5] and in experiment [6] was “inactive” in each case. For the same molecule, the Potency result in experiment [7], in experiment [8], in experiment [9], in experiment [10], in experiment [11] and in experiment [12] was “inactive” in each case. For the same molecule, the Potency result in experiment [13], in experiment [14], in experiment [15] and in [16] was “inactive” each time. The activity change, negative = inhibition in experiment [17] (at 25.7 µM (top of the series)) is 1.25% (inactive). For the same molecule, the max response is -4.23% in experiment [17] (setting [18]) and -4.44% in [17] (setting [19]).
For `OC[C@H]1O[C@@H](n2cnc3c(NC4CCCCC4)ncnc32)[C@H](O)[C@@H]1O`, in [17] (at 57.5 µM (top of the series)), the activity change, negative = inhibition was 0.866% (inactive). Also, the results for the max response in experiment [17] (setting [18]) and in experiment [17] (setting [19]) were -23.3% and -24.5%, respectively.
